Results as given in PubChem BioAssay AID504725 (Broad Institute, 2011).
Measured potencies and affinities stand elsewhere. Calls of active or inactive are those of the source. The rule behind the calls is not given here.

Molecular target: KSHV LANA C-terminal domain (residues 932-1162) binding to LBS DNA (UniProt O40947)
Test: inhibitors of C-LANA binding to LBS DNA, dose response, biochemical, fluorescence polarization, cherry-picked samples (AID 504725)
Details: MBP-C-LANA / FAM-LBS DNA fluorescence polarization, percent change from plate compound-well median; series mostly up to 35 µM; activity change, negative = inhibition: at the top concentration

Activity change, negative = inhibition, inactive:
CCCN(CCC)C(=O)C1c2ccccc2Oc2ccccc21 2.82%
C=CCN1C(=O)/C(=c2\sc3nc(=O)c(Cc4ccccc4Cl)nn3c2=O)c2ccccc21 -0.488%
NC(=O)C1(N2CCCCC2)CCN(Cc2ccc(Br)cc2)CC1 -5.04%
Cc1ccc(NS(=O)(=O)c2ccc(C(=O)NCCCN3CCCC3=O)cc2)cc1 2.81%
O=C(c1coc(=O)c(Br)c1)N1CCCc2ccccc21 -7.34%
Cc1ccc(NC(=O)CN(C)C(=O)c2nn(C)c(=O)c3ccccc23)cc1 5.21%
N#CCCN(CCC#N)C(=O)C1c2ccccc2Oc2ccccc21 -7.45%
Cc1cccc(-c2nsc(SCC(=O)Nc3nccs3)n2)c1 2.95%
Cc1ccc(S(=O)(=O)/N=C/c2ccc(N(C)C)cc2)cc1 -1.14%
Cc1ccc(C)c(OCC(=O)N(Cc2nnc(-c3ccccc3Cl)o2)C2CC2)c1 1.41%
O=C(O)/C(=C\c1cccs1)Sc1nnc(-c2ccc(F)cc2)o1 2.45%
COc1ccc(/C=C/C(=O)NC(=S)Nc2ccc(S(N)(=O)=O)cc2)cc1 -5.56%
O=C(Nc1ccccc1F)c1coc(=O)c(Br)c1 0.139%
COc1ccc(OCC(=O)N2CCN(c3cccc(C(F)(F)F)c3)CC2)cc1 2.95%
CC(C)N(C(=S)Nc1cccnc1)c1ccccc1 -1.45%
S=c1c2c(nc3nc[nH]n13)CCC2 -0.257%
CCCc1nc(NCc2ccccn2)c2nnn(Cc3ccccc3F)c2n1 1.2%
COc1cccc(NC(=S)N2CCN(C(c3ccccc3)c3ccccc3)CC2)c1 4.03%
Cn1c(=O)oc2cc(S(=O)(=O)CCC(=O)N3CCN(c4ccccc4F)CC3)ccc21 -10.4%
CC(=O)OCCCn1c(C)[n+](C)c2cc(Cl)c(Cl)cc21 2.61%
NC1=NC[C@@H](Cc2ccc(O)cc2)N1CCc1cc(C(F)(F)F)cc(C(F)(F)F)c1 2.83%
COc1c2c(nc3occc13)C(CCC(C)(C)O)(OC)C(O)CC2 (stereo not drawn) -3.02%
Cc1ccc(C(CC(=O)N2CCCCC2)c2ccccc2)c(O)c1C (stereo not drawn) -6%
O=c1c2cc(O)c(O)cc2oc2cc(O)c(C3OC(CO)C(O)C(O)C3O)c(O)c12 (stereo not drawn) -17.7%
CCCCN(C(=O)C(C)Oc1ccc(Br)cc1)c1c(N)n(CC(C)C)c(=O)[nH]c1=O (stereo not drawn) 2.89%
O=C(COc1cccc(F)c1)Nc1nc(-c2cccnc2)cs1 3.12%
CCc1sc(C(=O)NNC(=O)CNC(=O)c2ccccc2F)cc1C -2.7%
CCOC(=O)C1(Cc2cccc(F)c2)CCN(Cc2c(C)nn(CC)c2C)CC1 -0.116%
CSCCC(NC(=O)c1ccccc1Cl)C(=O)N1CCCC(C)C1 (stereo not drawn) 0.532%
NC(=S)N/N=C/c1cn(CCC(=O)O)nc1-c1cccc(Br)c1 2.56%
COc1cccc(NC(=O)CN(C)CC(=O)NCc2ccco2)c1 -0.425%
CCOC(=O)C1=C(O)/C(=C/c2cc(C)n(-c3ccccc3)c2C)N=C1C -2.16%
Cc1ccc(C(=O)CCC(=O)Nc2ncccc2C)cc1 2.21%
Cc1noc(C)c1-c1nc(CSc2ccccc2)no1 -2.84%
Nc1cc(N)nc(SCC(=O)N2CCCCC2)n1 2.67%
COC(=O)C1=COC(C)C2CN3CCc4c([nH]c5ccccc45)C3CC12 (stereo not drawn) 0.07%
COc1cccc(/C=N/NC(=O)C(=O)NCc2cccnc2)c1O 3.81%
Cc1ccsc1/C=N/NC(=O)Cc1ccc(Cl)cc1 -0.731%
